Data published in PubChem BioAssay (NCI).
About 83,000 compounds went through this panel and 20% of them were active in at least one assay; those are over-represented in the sample as a whole.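 Interpretation: 100, growth as untreated; towards 0, rising growth inhibition; 0, no net growth; 0 to -100, cell death. Compounds scoring below 10 were considered active.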 The source made the active and inactive calls.

Legend:
Test in all cases: NCI-60 one-dose screen, 48 h (100 = growth as untreated, 0 = no growth, -100 = all killed)
Details in all cases: 10 µM unless noted
SK-MEL-2 melanoma = test system: SK-MEL-2 melanoma
SN12C renal = test system: SN12C renal
UO-31 renal = test system: UO-31 renal
TK-10 renal = test system: TK-10 renal
ACHN renal = test system: ACHN renal
CAKI-1 renal = test system: CAKI-1 renal
A498 renal = test system: A498 renal
CCRF-CEM leukemia = test system: CCRF-CEM leukemia
MOLT-4 leukemia = test system: MOLT-4 leukemia
SR leukemia = test system: SR leukemia
OVCAR-8 ovarian = test system: OVCAR-8 ovarian
OVCAR-5 ovarian = test system: OVCAR-5 ovarian
OVCAR-4 ovarian = test system: OVCAR-4 ovarian
SK-OV-3 ovarian = test system: SK-OV-3 ovarian
IGROV1 ovarian = test system: IGROV1 ovarian
OVCAR-3 ovarian = test system: OVCAR-3 ovarian
HS 578T breast = test system: HS 578T breast
NCI/ADR-RES ovarian = test system: NCI/ADR-RES ovarian
RPMI-8226 leukemia = test system: RPMI-8226 leukemia

Measured: growth

C/C(=C\CCc1ccoc1)CC/C=C(\C)CCCN1CCOCC1
inactive: SK-MEL-2 melanoma 78.7% | SN12C renal 70.5% | UO-31 renal 52.3% | TK-10 renal 61.3% | ACHN renal 76.3% | CAKI-1 renal 58.3% | A498 renal 75.7% | CCRF-CEM leukemia 29.6% | MOLT-4 leukemia 54.2% | SR leukemia 21% | OVCAR-8 ovarian 71.5% | OVCAR-5 ovarian 63% | OVCAR-4 ovarian 58.3% | SK-OV-3 ovarian 74.4% | IGROV1 ovarian 71.3% | OVCAR-3 ovarian 51.8% | HS 578T breast 69.9% | NCI/ADR-RES ovarian 74.5%

C=CCN(/C=C/CN(CC=C)CC=C)CC=C
inactive: SK-MEL-2 melanoma 115% | SN12C renal 104% | UO-31 renal 90.1% | TK-10 renal 96.9% | ACHN renal 93.2% | CAKI-1 renal 69.7% | A498 renal 91.8% | MOLT-4 leukemia 96.4% | SR leukemia 85.3% | RPMI-8226 leukemia 95.8% | OVCAR-8 ovarian 95.8% | OVCAR-5 ovarian 104% | OVCAR-4 ovarian 91.7% | SK-OV-3 ovarian 103% | IGROV1 ovarian 96.3% | OVCAR-3 ovarian 105% | HS 578T breast 109% | NCI/ADR-RES ovarian 107%

CSc1nc2nc3c(nc2c(=O)n1C)C(=O)c1ccccc1C3=O
active: SK-MEL-2 melanoma -64.9% | SN12C renal -76.7% | UO-31 renal -86.1% | TK-10 renal -79.1% | ACHN renal -95% | CAKI-1 renal -35.3% | A498 renal -75.3% | MOLT-4 leukemia -11.9% | SR leukemia 6.56% | RPMI-8226 leukemia -20.2% | OVCAR-8 ovarian -8.36% | OVCAR-5 ovarian -91.7% | OVCAR-4 ovarian -53% | SK-OV-3 ovarian -22.2% | IGROV1 ovarian -53% | OVCAR-3 ovarian -63.8% | HS 578T breast -21.6% | NCI/ADR-RES ovarian -4.99%

CCCCCCCCCCOC(C)=O
inactive: SK-MEL-2 melanoma 116% | SN12C renal 103% | UO-31 renal 89% | TK-10 renal 116% | ACHN renal 98.8% | CAKI-1 renal 79.8% | A498 renal 108% | MOLT-4 leukemia 103% | SR leukemia 98.6% | RPMI-8226 leukemia 99.1% | OVCAR-8 ovarian 101% | OVCAR-5 ovarian 101% | OVCAR-4 ovarian 103% | SK-OV-3 ovarian 110% | IGROV1 ovarian 96.2% | OVCAR-3 ovarian 110% | HS 578T breast 101% | NCI/ADR-RES ovarian 111%
